Bioassay records as filed in PubChem.
Sampled rows, rich in hits. Any-hit rate of the full collection: about 1.1%.
VLA-4 inh: inhibition in a human VLA-4 binding assay; VLA-4 expressing cells, ligand binding flow cytometry; inhibition, % (about 7 µM as worked out from the volumes in the protocol); 330,000 compounds, 0.2% hits; in the data active = inhibition above about 50%
Target sequence (P13612 whole entry, looked up): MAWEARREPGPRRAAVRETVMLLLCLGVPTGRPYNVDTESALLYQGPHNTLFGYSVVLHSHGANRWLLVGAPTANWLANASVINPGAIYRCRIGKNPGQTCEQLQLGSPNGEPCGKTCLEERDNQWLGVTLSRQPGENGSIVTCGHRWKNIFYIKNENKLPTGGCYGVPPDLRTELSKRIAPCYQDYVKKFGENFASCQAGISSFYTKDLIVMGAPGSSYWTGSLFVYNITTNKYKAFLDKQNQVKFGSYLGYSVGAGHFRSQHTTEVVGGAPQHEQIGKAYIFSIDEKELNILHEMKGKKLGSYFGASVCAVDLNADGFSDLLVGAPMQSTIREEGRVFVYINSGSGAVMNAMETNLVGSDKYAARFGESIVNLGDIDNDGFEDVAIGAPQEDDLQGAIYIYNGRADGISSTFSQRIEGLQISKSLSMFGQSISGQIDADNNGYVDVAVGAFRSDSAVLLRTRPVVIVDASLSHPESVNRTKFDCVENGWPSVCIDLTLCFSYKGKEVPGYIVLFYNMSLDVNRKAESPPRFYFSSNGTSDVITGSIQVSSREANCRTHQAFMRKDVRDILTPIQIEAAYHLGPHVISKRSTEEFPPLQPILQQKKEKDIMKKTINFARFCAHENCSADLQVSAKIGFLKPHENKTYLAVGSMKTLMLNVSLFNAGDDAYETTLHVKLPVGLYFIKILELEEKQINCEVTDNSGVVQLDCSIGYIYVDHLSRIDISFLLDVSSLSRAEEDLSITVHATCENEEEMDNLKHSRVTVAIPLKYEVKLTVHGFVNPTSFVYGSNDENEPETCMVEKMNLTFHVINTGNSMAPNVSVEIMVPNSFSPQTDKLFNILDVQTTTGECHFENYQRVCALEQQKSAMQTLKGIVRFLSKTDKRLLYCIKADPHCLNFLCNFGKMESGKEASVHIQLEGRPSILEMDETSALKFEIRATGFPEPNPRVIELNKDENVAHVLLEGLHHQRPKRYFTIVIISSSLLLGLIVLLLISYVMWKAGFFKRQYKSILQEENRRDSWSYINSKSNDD
LAP4-GFP MLPCN: yeast TOR pathway LAP4-GFP modulation; S. cerevisiae LAP4-GFP multiplex, flow cytometry GFP, 3 h; median GFP as percent of DMSO wells; GFP response vs DMSO, % at 10 µM; 320,000 compounds, 0.34% hits;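 active = GFP response vs DMSO above a set limit, about the screen mean plus 3 SD, cut at about 150% in these data; inconclusive = under 70 cell events counted for the yeast strain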
RPL19A-GFP yeast: modulators of TOR pathway RPL19A-GFP in S. cerevisiae; percent response vs DMSO, % at 10 µM; 330,000 compounds, 0.3% hits; S. cerevisiae RPL19A-GFP strain, flow cytometry, 3 h; stronger effect = lower value; AID 2025;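 active = percent response vs DMSO below 50%; inconclusive = fewer than 70 events counted for the yeast strain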;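 note: median channel GFP fluorescence of the barcoded RPL19A-GFP strain; ratio of sample median GFP to plate DMSO average so 100% = DMSO; lower means less RPL19A-GFP as with rapamycin TOR inhibition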
MEP2 TOR yeast: alters MEP2-GFP fluorescence in TOR pathway yeast screen; S. cerevisiae MEP2-GFP strain, flow cytometry GFP, 3 h; 100% = DMSO control level; GFP response vs DMSO, % at 10 µM; 330,000 compounds, 0.51% hits;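 active = GFP response versus DMSO above a set limit, roughly screen mean plus 3 SD, cut at about 180% in these data; inconclusive = fewer than 70 cells counted for a yeast strain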;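 note: median GFP fluorescence of the barcode-gated MEP2-GFP cells per well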
CIT2-GFP yeast: modulators of TOR pathway CIT2-GFP in S. cerevisiae; AID 2029; 320,000 compounds, 0.065% hits; GFP response vs DMSO, % at 10 µM; S. cerevisiae CIT2-GFP strain, flow cytometry, 3 h; 100 means same as DMSO wells;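 active = GFP response relative to DMSO above a set limit, near the screen mean plus 3 SD, cut at about 150% in these data; inconclusive = Fewer than 70 cells measured for a yeast strain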;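 note: ratio of well median GFP fluorescence to mean of DMSO wells on the plate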
AGP1-GFP MLPCN: yeast TOR pathway AGP1-GFP modulation; S. cerevisiae AGP1-GFP multiplex flow cytometry, 3 h; GFP as percent of DMSO wells; GFP response vs DMSO, % at 10 µM; 320,000 compounds, 0.02% hits; AID 2066;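 active = GFP response relative to DMSO above a set limit, near screen average plus 3 SD, cut at about 150% in these data; inconclusive = fewer than 70 cells counted for the yeast strain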;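 note: median GFP channel fluorescence of the gated AGP1 strain per well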
Numbers without * were called inactive; [ ] = dose if it differs, or a comment.

For CC(C)c1ccc(N2C(=O)CC(Sc3ncn[nH]3)C2=O)cc1 (centres undefined) the results were VLA-4 inh 19, RPL19A-GFP yeast 98, MEP2 TOR yeast 76, CIT2-GFP yeast 99 and AGP1-GFP MLPCN 82.
COc1ccc(CN2C(=O)c3cccnc3C2=O)cc1S(=O)(=O)N1CCOc2ccccc21 was read as VLA-4 inh 24, LAP4-GFP MLPCN 110, RPL19A-GFP yeast 45*[may fluoresce violet], MEP2 TOR yeast 334*[may fluoresce violet], CIT2-GFP yeast inconclusive and AGP1-GFP MLPCN inconclusive.
Screening NS(=O)(=O)c1ccc(N2N=C(c3ccc(Br)cc3)CC2c2ccc(F)cc2)cc1 (centres undefined) returned VLA-4 inh 18, LAP4-GFP MLPCN 63, RPL19A-GFP yeast 37*[may fluoresce violet], MEP2 TOR yeast 169, CIT2-GFP yeast inconclusive and AGP1-GFP MLPCN inconclusive.
For O=C(NCCCN1CCOCC1)c1ccccc1N1C(=O)[C@@H]2Cc3c([nH]c4ccccc34)C(c3cccc(Cl)c3)N2C1=O (some centres undefined) the results were VLA-4 inh 34, LAP4-GFP MLPCN 102, RPL19A-GFP yeast 95, MEP2 TOR yeast 102, CIT2-GFP yeast 91 and AGP1-GFP MLPCN 96.
For C=CCOc1ccc(C(=O)n2cc(C(=O)OC)c3ccccc32)cc1 the results were VLA-4 inh 10, LAP4-GFP MLPCN 106, RPL19A-GFP yeast 99, MEP2 TOR yeast 186*, CIT2-GFP yeast 92 and AGP1-GFP MLPCN 90.
For CCCCNC(=O)c1cc2c(=O)n3cccc(C)c3nc2n(Cc2ccncc2)c1=N the results were VLA-4 inh 6, LAP4-GFP MLPCN 98, RPL19A-GFP yeast 35*, MEP2 TOR yeast 132, CIT2-GFP yeast 106 and AGP1-GFP MLPCN 93.
Screening Cc1c(C(=O)NCCSCc2cccc(C(F)(F)F)c2)cnn1-c1ccc(F)cc1 returned VLA-4 inh -11, LAP4-GFP MLPCN 153*, RPL19A-GFP yeast 71, MEP2 TOR yeast 96, CIT2-GFP yeast 66 and AGP1-GFP MLPCN 17.
O=C(Nc1cccc(-c2ccc(N3CCCCC3)nn2)c1)C(F)(F)F was read as VLA-4 inh 19, LAP4-GFP MLPCN 101, RPL19A-GFP yeast 50, MEP2 TOR yeast 551*[may fluoresce violet], CIT2-GFP yeast inconclusive and AGP1-GFP MLPCN 22.
COc1cccc(NC(=O)/C=C/c2ccc([N+](=O)[O-])cc2)c1 was read as VLA-4 inh 15, LAP4-GFP MLPCN 113, RPL19A-GFP yeast 70, MEP2 TOR yeast 193*, CIT2-GFP yeast 105 and AGP1-GFP MLPCN 21.
`O=C1/C(=C\c2ccccn2)SC(=S)N1Nc1ncc(C(F)(F)F)cc1Cl` gave VLA-4 inh -6, LAP4-GFP MLPCN 152*, RPL19A-GFP yeast 100, MEP2 TOR yeast 99, CIT2-GFP yeast 104 and AGP1-GFP MLPCN 91.
For Cc1ccccc1CN1C(=O)C2(OCCCO2)c2ccccc21 the results were VLA-4 inh -7, LAP4-GFP MLPCN 110, RPL19A-GFP yeast 110, MEP2 TOR yeast 116 and CIT2-GFP yeast 107.
For C#CCOc1c(Br)cc(/C=C2/C(=O)ON=C2C)cc1OCC the results were VLA-4 inh -9, LAP4-GFP MLPCN 95, RPL19A-GFP yeast 105, MEP2 TOR yeast 91, CIT2-GFP yeast 96 and AGP1-GFP MLPCN 84.
`COc1cccc(CN(C)C(=O)C23CC4CC(CC(C4)C2)C3)c1` gave VLA-4 inh 10, LAP4-GFP MLPCN 108, RPL19A-GFP yeast 97, MEP2 TOR yeast 91, CIT2-GFP yeast 95 and AGP1-GFP MLPCN 96.
`C/C(=N\NC(=O)CC#N)c1cc2ccc(O)cc2oc1=O` gave VLA-4 inh -1, LAP4-GFP MLPCN 61, RPL19A-GFP yeast 16*[may fluoresce violet], MEP2 TOR yeast 201*[may fluoresce violet], CIT2-GFP yeast inconclusive and AGP1-GFP MLPCN inconclusive.
Cc1cc(C)cc(OCC(=O)OCc2cc([N+](=O)[O-])cc3c2OCOC3)c1 was read as VLA-4 inh 0, LAP4-GFP MLPCN 107, RPL19A-GFP yeast 100, MEP2 TOR yeast 103, CIT2-GFP yeast 108 and AGP1-GFP MLPCN 104.
`CCc1cc(=O)oc2c(CN3CCN(C)CC3)c(O)c(Cl)cc12` gave VLA-4 inh 5, LAP4-GFP MLPCN 84, RPL19A-GFP yeast 44*[may fluoresce violet], MEP2 TOR yeast 302*[may fluoresce violet], CIT2-GFP yeast inconclusive and AGP1-GFP MLPCN inconclusive.
CCOCc1nnc(NC(=O)c2cc(C(=O)OC)cc([N+](=O)[O-])c2)s1 was read as VLA-4 inh 11, LAP4-GFP MLPCN 96, RPL19A-GFP yeast 96, MEP2 TOR yeast 95, CIT2-GFP yeast 96 and AGP1-GFP MLPCN 94.
`COc1ccc(-c2[nH]ncc2N=Nc2ccccc2)cc1` gave VLA-4 inh 3, LAP4-GFP MLPCN 151*, RPL19A-GFP yeast 101, MEP2 TOR yeast 104, CIT2-GFP yeast 89 and AGP1-GFP MLPCN 80.
`CS(=O)(=O)Nc1cccc(C2=NN(S(C)(=O)=O)C(c3ccc4c(c3)OCO4)C2)c1` (centres undefined) gave VLA-4 inh 8, LAP4-GFP MLPCN 91, RPL19A-GFP yeast 97, MEP2 TOR yeast 104, CIT2-GFP yeast 102 and AGP1-GFP MLPCN 94.
Screening COC(=O)c1cc(NC(=O)CC2CCCC2)cc(C(=O)OC)c1 returned VLA-4 inh -3, LAP4-GFP MLPCN 67, RPL19A-GFP yeast 27*[may fluoresce violet], MEP2 TOR yeast 143, CIT2-GFP yeast inconclusive and AGP1-GFP MLPCN inconclusive.
`CCOc1ccc(N(CC(=O)NC2CCCCC2)S(=O)(=O)c2ccccc2)cc1` gave VLA-4 inh 10, LAP4-GFP MLPCN 94, RPL19A-GFP yeast 102, MEP2 TOR yeast 123, CIT2-GFP yeast 94 and AGP1-GFP MLPCN 102.
For CC(=O)Nc1c(-c2ccc3ccccc3c2)nc2ccccn12 the results were VLA-4 inh 10, LAP4-GFP MLPCN 119, RPL19A-GFP yeast 98, MEP2 TOR yeast 105, CIT2-GFP yeast 123 and AGP1-GFP MLPCN 114.
For O=C(CNC(=S)N(Cc1ccccc1F)C1CCCCC1)NCCCN1CCOCC1 the results were VLA-4 inh 24, LAP4-GFP MLPCN 86, RPL19A-GFP yeast 56, MEP2 TOR yeast 317*[may fluoresce violet], CIT2-GFP yeast inconclusive and AGP1-GFP MLPCN inconclusive.
For COc1ccc(S(=O)(=O)N2CCN(C(=O)c3c(C)nn(-c4ccccc4)c3Cl)CC2)cc1 the results were VLA-4 inh -3, LAP4-GFP MLPCN 97, RPL19A-GFP yeast 19*[may fluoresce violet], MEP2 TOR yeast 521*[may fluoresce violet], CIT2-GFP yeast inconclusive and AGP1-GFP MLPCN inconclusive.
Screening O=C(NNC(=O)C1CCCCC1)C(=O)NC1CCCCC1 returned VLA-4 inh 7, LAP4-GFP MLPCN 155*, RPL19A-GFP yeast 106, MEP2 TOR yeast 177*, CIT2-GFP yeast 126 and AGP1-GFP MLPCN 107.
For CN=c1scc(C)n1/N=C/c1cc(Br)c(O)c(OC)c1 the results were VLA-4 inh 10, LAP4-GFP MLPCN 114, RPL19A-GFP yeast 94, MEP2 TOR yeast 93, CIT2-GFP yeast 97 and AGP1-GFP MLPCN 89.
